Most compounds without a hit are left out; they make up all but 19% or so of the library.
RORg inh: qHTS for inhibitors of ROR gamma transcriptional activity | Drosophila S2 Gal4-RORgamma UAS-luciferase reporter, 20 h | Potency, µM (highest dose often 53.6 µM), usual class: inhibitors | 310,000 compounds, 5.4% hits | AID 2551, 2010; further: nearly all actives have a fitted effect of over 60% in size
Target sequence (P51450 whole entry, looked up, the tested form may be a part): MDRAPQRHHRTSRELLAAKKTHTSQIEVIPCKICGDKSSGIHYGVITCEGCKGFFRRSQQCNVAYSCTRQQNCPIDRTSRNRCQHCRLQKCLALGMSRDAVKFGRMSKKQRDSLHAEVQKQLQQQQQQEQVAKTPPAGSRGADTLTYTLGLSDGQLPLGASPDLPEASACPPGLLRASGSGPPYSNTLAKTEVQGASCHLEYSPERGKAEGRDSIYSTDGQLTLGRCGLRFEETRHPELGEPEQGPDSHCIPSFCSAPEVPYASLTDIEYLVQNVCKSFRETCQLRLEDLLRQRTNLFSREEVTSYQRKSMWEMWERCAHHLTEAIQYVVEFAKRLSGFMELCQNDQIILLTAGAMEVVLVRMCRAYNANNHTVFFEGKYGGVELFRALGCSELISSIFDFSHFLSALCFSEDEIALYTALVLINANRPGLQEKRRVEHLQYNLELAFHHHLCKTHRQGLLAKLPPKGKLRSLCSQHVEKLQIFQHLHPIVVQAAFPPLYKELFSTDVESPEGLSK
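Luminescence from a UAS-regulated Photinus luciferase reporter in stably transfected Drosophila Schneider cells is measured; decreased signal marks ROR gamma inhibition. Fusion expression is induced by 700 uM copper sulfate for 20 hr.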
Gal4-VP16 FLuc: VP16 counterscreen qHTS for inhibitors of ROR gamma transcriptional activity. Drosophila S2 Gal4-VP16 UAS-luciferase, luminescence, 20 h. Potency, µM (highest dose often 53.6 µM), most hits filed as inhibitors. 310,000 compounds, 3.5% hits. AID 2546, 2010;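 further: Gal4-VP16 expression switched on by copper sulfate through the metallothionein promoter; nearly all actives have a fitted effect of over 50% in size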
TDP1 block: qHTS Assay for Inhibitors of Tyrosyl-DNA Phosphodiesterase (TDP1). 350,000 compounds, 0.28% hits. Tyrosyl-DNA phosphodiesterase 1 (Homo sapiens), Q9NUW8. recombinant TDP1, AlphaScreen DNA substrate cleavage. AID 485290, 2010. Potency, µM (highest dose often 130 µM), hits mostly inhibitors; further: nearly all actives have a fitted effect of over 40% in size
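AlphaScreen read-out: signal falls as enzyme removes the 3' tyrosine-FITC from a 5'-biotinylated DNA oligo (15 nM, 5 min, RT). Enzyme was E. coli-made recombinant Tdp1 at 1 nM, exposed to compound for 15 min beforehand; beads 10 ug/ml, 10 min.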
DT40 TDP1 CPT: qHTS for Inhibitors of human tyrosyl-DNA phosphodiesterase 1 (TDP1): qHTS in cells in presence of CPT; chicken DT40 Tdp1-/-;hTDP1 cells + 20 nM CPT, ATP luminescence, 48 h; Potency, µM (top dose mostly 46.2 µM), actives largely listed as inhibitors; 420,000 compounds, 12% hits; further: nearly all actives have a fitted effect of over 55% in size
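Chicken DT40 Tdp1-/- cells stably complemented with human TDP1 were seeded at 400 cells/well in medium containing 20 nM camptothecin, exposed to pin-transferred compounds, and grown at 37 °C for at least 48 hr. Viability was read as ATP luminescence.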
TDP1 cell noCPT: qHTS for Inhibitors of human tyrosyl-DNA phosphodiesterase 1 (TDP1): qHTS in cells in absence of CPT; DT40 Tdp1-/- hTDP1 cells, no CPT, ATP luminescence, 48 h; Potency, µM (top dose mostly 46.2 µM), usual class: inhibitors; 420,000 compounds, 15% hits; AID 686978, 2013; further: nearly all actives have a fitted effect of over 55% in size
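Growth of hTDP1-complemented DT40 Tdp1-knockout cells is measured by ATP luminescence after at least 48 hr compound exposure at 37 °C, with DMSO substituting for the 20 nM CPT used in the parallel screen.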
A number is an active result; i = inactive; ? = inconclusive; nt = no result shown; [ ] = another dose, or the depositor's remark. The call rests on the fitted dose curve; in most records, active means well fitted curve in the direction sought with a large enough effect; inconclusive means small, poorly fitted or top-dose-only effect, or another doubt; inactive means no such curve, though single readings can be large; an effect the other way counts as inactive or inconclusive.

SMILES	RORg inh	Gal4-VP16 FLuc	TDP1 block	DT40 TDP1 CPT	TDP1 cell noCPT
Cc1c(O)nc(SC2CC(=O)N(c3cc(Cl)cc(Cl)c3)C2=O)[nH]c1=O (stereo not drawn)	nt	nt	nt	i	i
CCOc1ccc2nc(N(CCCN(C)C)C(=O)c3ccc(S(=O)(=O)N4CCCC4)cc3)sc2c1	i	i	i	?	i
O=C(/C=C/c1ccccc1)NNc1ccc(Cl)cc1	?	i	i	i	i
O=C(NCCSCc1ccco1)Nc1cccc(Cl)c1	?	?	i	?	?
COc1ccccc1NC(=O)N1CCN(c2cccc(C(F)(F)F)c2)CC1	i	i	i	?	?
CCc1c(C)nc(N2CCN(Cc3ccc4c(c3)OCO4)CC2)[nH]c1=O	i	i	nt	i	i
Cc1cc(OCCOCCN(C)C)ccc1Cl	i	i	nt	i	i
Cc1cc(Cl)ccc1OCC(=O)NCc1ccncc1	i	i	i	?	?
O=C(Nc1nc2ccccc2[nH]1)c1cc(F)cc(F)c1	i	?	i	i	?
Nc1cnc(Nc2ccc(Br)cc2)nc1N	i	i	i	?	15µM
O=C(N/N=C/c1ccc(OC(F)F)cc1)c1cc[n+]([O-])cc1	i	i	i	i	i
Fc1ccccc1NC(=S)NNc1ncc(C(F)(F)F)cc1Cl	?	15.8µM	i	?	23.1µM
Cc1ccc(Nc2nc(CSc3nnc(-c4cccnc4)n3-c3ccccc3C)cs2)cc1	5µM	?	i	15µM	15µM
COc1ccc(Cl)cc1NC(=O)c1nn(-c2ccc(C)cc2)c(=O)n(C)c1=O	nt	nt	i	16µM	i
COc1cccc(C#CC2=CC(=O)C[C@H](c3ccc(F)cc3)C2)c1	nt	nt	nt	13µM	8.2µM
CCn1c(C)c(C(C)=O)c(N2CCN(C(c3ccccc3)c3ccccc3)CC2)nc1=S	?	?	i	9.2µM	6.5µM
COC(=O)Cc1c(C)c2ccc(OCc3nn[nH]n3)c(C)c2oc1=O	i	i	i	i	i
COc1ccc(CC(=O)Nc2cccc(SC)c2)cc1	i	i	i	?	i
Cc1ccc(SCc2cc(=O)[nH]c(Nc3nc(C)c4ccc(C)cc4n3)n2)cc1	i	i	i	?	?
Cc1ccc(-n2ncc3c(N4CCN(CCO)CC4)ncnc32)cc1Cl	nt	nt	i	12µM	?
COc1ccc(NC(=O)Cc2csc(NC(=O)Nc3ccccc3OC)n2)cc1	nt	nt	nt	25.9µM	23.1µM
O=C(NCc1cccc(OC(F)(F)F)c1)c1ccc2c(c1)S(=O)(=O)c1cc(Cl)ccc1C2=O	nt	nt	i	i	i
O=C(CSc1n[nH]c(-c2ccccc2)n1)Nc1ncccn1	i	i	i	i	i
CC(C)Oc1ccc(Br)cc1/C=N\NC(N)=S	2µM	5.01µM	i	?	16.4µM
COc1ccc(-c2n[nH]c(C)c2-c2cnn(-c3ccccc3)c2)c(O)c1C	11µM	?	i	i	?
SMILES	RORg inh	Gal4-VP16 FLuc	TDP1 block	DT40 TDP1 CPT	TDP1 cell noCPT
CCOC(=O)Cc1ccc(NC(=O)Nc2nnc(N3CCCCC3C)s2)cc1 (stereo not drawn)	nt	nt	i	12µM	12µM
CN(C[C@H](c1ccccc1)N(C[C@H](Cc1ccccc1)N(CCc1ccccc1)N=O)N=O)N=O	i	i	i	18.4µM	?
CC(=O)N1CCN(C(=S)NC(=O)c2c(-c3ccccc3Cl)noc2C)CC1	1.6µM	5µM	i	i	i
CCOc1ccc(C(=O)NCc2ccc3c(c2)CCN3C(=O)c2ccc(Cl)cc2)cc1	nt	nt	i	i	i
COC(=O)c1cn(C(=O)c2ccc(OC)cc2)c2ccccc12	i[1.91 µM]	i	nt	8.2µM	4.6µM
COc1ccccc1CN(Cc1c(Cl)cccc1Cl)S(=O)(=O)c1ccc(Br)cc1	nt	nt	i	16.4µM	20.6µM
COc1cccc(NC(=O)CSC2=Nc3ccccc3C3=NC(CCC(=O)NCc4ccco4)C(=O)N23)c1 (stereo not drawn)	nt	nt	i	?	?
Cc1ccc(C)c(S(=O)(=O)N2CCN(C(=O)c3cnccn3)CC2)c1	i	i	i	i	i
C/C(=N/Nc1nc(C)cc(C)n1)c1ccc(Br)cc1	7.94µM	7.94µM	nt	?	?
COc1ccc(Cl)cc1Nc1nc(C)nc2c1oc1ccccc12	i	i	nt	?	i
CC(=O)Nc1ccc(C2C(=O)c3ccccc3C2=O)cc1	i	i	nt	i	?
Cc1ccccc1N1CCN(c2ncnc3scc(-c4cccs4)c23)CC1	i	i	i	13µM	9.2µM
CCN(CC)CCOC(=O)c1ccc(N=CC2=C(O)CC(C)(C)CC2=O)cc1	nt	nt	nt	i	i
COc1cccc(/C=N/NC(=O)C(c2ccncc2)N2CCOCC2)c1 (stereo not drawn)	i	i	nt	i	i
O=C(Nc1nc(-c2ccc(Cl)s2)cs1)c1ccncc1	i	i	i	9.2µM	9.2µM
CCN1CCCC1CNC(=O)c1cnn(-c2nccc(-c3cc4ccccc4o3)n2)c1C1CC1 (stereo not drawn)	nt	nt	nt	?	4.1µM
O=C(CSc1nnnn1C1CCCC1)c1ccc2c(c1)OCCO2	?	?	i	20.6µM	?
COc1ccccc1N1CCN(C(=O)CCCn2c(=O)[nH]c3ccsc3c2=O)CC1	i	i	i	i	?
C/C(=N\OCC(=O)NC12CC3CC(CC(C3)C1)C2)c1cc2ccccc2o1	?	?	i	21µM	?
C/C(=C\C(=O)c1cccnc1)Nc1ccc(O)cc1	12.6µM	?	i	i	?
Cc1ccc(S(=O)(=O)NCC2CCCO2)cc1 (stereo not drawn)	i	i	nt	i	i
CCOc1ccc(-n2c(=O)c3c(C)c(C(=O)N(C)C)sc3n(Cc3cc(C)ccc3C)c2=O)cc1	nt	nt	i	i	i
CCc1nn2c(=O)cc(COC(=O)c3cccc(NC(=O)CCc4ccccc4)c3)nc2s1	nt	nt	i	?	6.51µM
COc1ccc(-c2noc(CN(C(=O)C(C)Oc3ccc(C)cc3)C(C)C)n2)cc1 (stereo not drawn)	nt	nt	i	16µM	15µM
N/C(=N\OC(=O)Cc1cccs1)c1ccc(Br)cc1	i	i	i	i	i
O=C(Nc1cccc(F)c1)C1CC(=O)N(c2ccc(Br)cc2)C1 (stereo not drawn)	?	i	i	i	?
